Laboratory results as given in PubChem BioAssay AID1159580 (chemical genetic matrix, 2015).
Values joined by “and” are separate entries in the source; they are usually repeats but may differ in a detail not shown here. Equal values may be shown once. The campaign covered roughly 5,500 compounds. About 2,000 (36%) were called active. About 18% were inconclusive and are not listed. Cut-off read from the data, not from the text of the source: active = normalized growth mostly below about 0.91 (no sharp cut-off); inconclusive = no clear call, values can overlap the other calls; inactive = mostly above about 0.92. This is one part of the list. Some compounds were tested as several samples or in several runs, with calls that do not always agree.

Experiment: chemical genetic growth profiling, strain panel (AID 1159580);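 note: tested at 20 µM; growth read once vehicle control cultures reached saturation at 30 °C; 1 = growth at the plate median or of vehicle wells; lower values mean less growth of the strain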
Settings: growth OD

COc1ccccc1N1CCNCC1
normalized growth (S. cerevisiae deletion strains, locus YAL013W, strain DEP1, stronger effect = lower value): 1.01 (inactive) and 0.975 (inactive)
normalized growth (S. cerevisiae deletion strains, locus YAL040C, strain CLN3, stronger effect = lower value): 0.965 (inactive)
normalized growth (S. cerevisiae deletion strains, locus YBR021W, strain FUR4, stronger effect = lower value): 1.01 (inactive)
normalized growth (S. cerevisiae deletion strains, locus YBR229C, strain ROT2, stronger effect = lower value): 1.01 (inactive)
normalized growth (S. cerevisiae deletion strains, locus YCL029C, strain bik1, stronger effect = lower value): 1.03 (inactive)
normalized growth (S. cerevisiae deletion strains, locus YCL061C, strain MRC1 (second series), stronger effect = lower value): 0.993 (inactive)
normalized growth (S. cerevisiae deletion strains, locus YDL035C, strain GPR1, stronger effect = lower value): 1.01 (inactive)
normalized growth (S. cerevisiae deletion strains, locus YDL074C, strain BRE1, stronger effect = lower value): 1.01 (inactive)
normalized growth (S. cerevisiae deletion strains, locus YDL101C, strain DUN1, stronger effect = lower value): 1 (inactive)
normalized growth (S. cerevisiae deletion strains, locus YDL134C, strain PPH21, stronger effect = lower value): 1.01 (inactive)
normalized growth (S. cerevisiae deletion strains, locus YDL185W, strain tfp1, stronger effect = lower value): 1.03 (inactive)
normalized growth (S. cerevisiae deletion strains, locus YDL192W, strain arf1, stronger effect = lower value): 1.03 (inactive)
normalized growth (S. cerevisiae deletion strains, locus YDR101C, strain arx1, stronger effect = lower value): 1.02 (inactive)
normalized growth (S. cerevisiae deletion strains, locus YDR150W, strain NUM1, stronger effect = lower value): 1 (inactive) and 0.996 (inactive)
normalized growth (S. cerevisiae deletion strains, locus YDR162C, strain NBP2, stronger effect = lower value): 1.01 (inactive)
normalized growth (S. cerevisiae deletion strains, locus YDR318W, strain mcm21, stronger effect = lower value): 1.03 (inactive)
normalized growth (S. cerevisiae deletion strains, locus YDR363W, strain ESC2, stronger effect = lower value): 0.962 (inactive)
normalized growth (S. cerevisiae deletion strains, locus YDR388W, stronger effect = lower value): 1.03 (inactive)
normalized growth (S. cerevisiae deletion strains, locus YDR502C, strain sam2, stronger effect = lower value): 1.02 (inactive)
normalized growth (S. cerevisiae deletion strains, locus YEL061C, strain CIN8, stronger effect = lower value): 1.01 (inactive)
normalized growth (S. cerevisiae deletion strains, locus YER002W, strain NOP16, stronger effect = lower value): 0.99 (inactive)
normalized growth (S. cerevisiae deletion strains, locus YER110C, stronger effect = lower value): 1.03 (inactive)
normalized growth (S. cerevisiae deletion strains, locus YER155C, strain BEM2, stronger effect = lower value): 1.01 (inactive)
normalized growth (S. cerevisiae deletion strains, locus YER167W, strain BCK2, stronger effect = lower value): 1.03 (inactive)
normalized growth (S. cerevisiae deletion strains, locus YGL078C, strain dbp3, stronger effect = lower value): 1.02 (inactive)
normalized growth (S. cerevisiae deletion strains, locus YGL086W, strain mad1, stronger effect = lower value): 1.02 (inactive)
normalized growth (S. cerevisiae deletion strains, locus YGL248W, strain PDE1, stronger effect = lower value): 1.01 (inactive)
normalized growth (S. cerevisiae deletion strains, locus YGR078C, strain PAC10, stronger effect = lower value): 1 (inactive)
normalized growth (S. cerevisiae deletion strains, locus YGR135W, strain pre9, stronger effect = lower value): 1.02 (inactive)
normalized growth (S. cerevisiae deletion strains, locus YGR229C, strain SMI1, stronger effect = lower value): 0.999 (inactive)
normalized growth (S. cerevisiae deletion strains, locus YGR252W, strain gcn5, stronger effect = lower value): 1.05 (inactive)
normalized growth (S. cerevisiae deletion strains, locus YHR030C, strain SLT2, stronger effect = lower value): 0.999 (inactive)
normalized growth (S. cerevisiae deletion strains, locus YHR079C, strain IRE1 (second series), stronger effect = lower value): 1.03 (inactive)
normalized growth (S. cerevisiae deletion strains, locus YHR094C, strain hxt1, stronger effect = lower value): 1.03 (inactive)
normalized growth (S. cerevisiae deletion strains, locus YHR129C, strain ARP1, stronger effect = lower value): 1 (inactive)
normalized growth (S. cerevisiae deletion strains, locus YHR200W, strain rpn10, stronger effect = lower value): 1.03 (inactive)
normalized growth (S. cerevisiae deletion strains, locus YIL066C, strain RNR3, stronger effect = lower value): 1.01 (inactive)
normalized growth (S. cerevisiae deletion strains, locus YIL073C, strain SPO22, stronger effect = lower value): 1.12 (inactive)
normalized growth (S. cerevisiae deletion strains, locus YIL125W, strain kgd1, stronger effect = lower value): 1.02 (inactive)
normalized growth (S. cerevisiae deletion strains, locus YIR030C, strain dcg1, stronger effect = lower value): 1.04 (inactive)
normalized growth (S. cerevisiae deletion strains, locus YJL095W, strain BCK1, stronger effect = lower value): 1 (inactive)
normalized growth (S. cerevisiae deletion strains, locus YJL134W, strain LCB3, stronger effect = lower value): 0.999 (inactive)
normalized growth (S. cerevisiae deletion strains, locus YJL168C, strain set2, stronger effect = lower value): 1.04 (inactive)
normalized growth (S. cerevisiae deletion strains, locus YJL187C, strain SWE1 (second series), stronger effect = lower value): 1.01 (inactive)
normalized growth (S. cerevisiae deletion strains, locus YJR043C, strain POL32, stronger effect = lower value): 1.01 (inactive)
normalized growth (S. cerevisiae deletion strains, locus YJR075W, strain HOC1, stronger effect = lower value): 0.969 (inactive) and 0.984 (inactive)
normalized growth (S. cerevisiae deletion strains, locus YKL009W, strain mrt4, stronger effect = lower value): 0.986 (inactive)
normalized growth (S. cerevisiae deletion strains, locus YKL068W, stronger effect = lower value): 1.01 (inactive)
normalized growth (S. cerevisiae deletion strains, locus YKL085W, strain MDH1 (second series), stronger effect = lower value): 1.04 (inactive)
normalized growth (S. cerevisiae deletion strains, locus YKL085W, strain MDH1, stronger effect = lower value): 1.04 (inactive)
normalized growth (S. cerevisiae deletion strains, locus YKL190W, strain CNB1, stronger effect = lower value): 0.994 (inactive)
normalized growth (S. cerevisiae deletion strains, locus YKR001C, strain vps1, stronger effect = lower value): 1.04 (inactive)
normalized growth (S. cerevisiae deletion strains, locus YLR039C, strain RIC1, stronger effect = lower value): 1.05 (inactive)
normalized growth (S. cerevisiae deletion strains, locus YLR058C, strain SHM2, stronger effect = lower value): 1.01 (inactive)
normalized growth (S. cerevisiae deletion strains, locus YLR102C, strain apc9, stronger effect = lower value): 1.04 (inactive)
normalized growth (S. cerevisiae deletion strains, locus YLR262C, strain YPT6, stronger effect = lower value): 1.06 (inactive)
normalized growth (S. cerevisiae deletion strains, locus YLR268W, strain sec22, stronger effect = lower value): 1.02 (inactive)
normalized growth (S. cerevisiae deletion strains, locus YLR330W, strain CHS5, stronger effect = lower value): 1 (inactive)
normalized growth (S. cerevisiae deletion strains, locus YLR342W, strain FKS1 (second series), stronger effect = lower value): 1.01 (inactive)
normalized growth (S. cerevisiae deletion strains, locus YLR371W, strain rom2, stronger effect = lower value): 1.03 (inactive)
normalized growth (S. cerevisiae deletion strains, locus YLR418C, strain cdc73, stronger effect = lower value): 1.04 (inactive)
normalized growth (S. cerevisiae deletion strains, locus YML016C, strain PPZ1, stronger effect = lower value): 1.01 (inactive)
normalized growth (S. cerevisiae deletion strains, locus YML032C, strain rad52, stronger effect = lower value): 1.03 (inactive)
normalized growth (S. cerevisiae deletion strains, locus YML124C, strain tub3, stronger effect = lower value): 1.02 (inactive)
normalized growth (S. cerevisiae deletion strains, locus YMR078C, strain ctf18, stronger effect = lower value): 1.04 (inactive)
normalized growth (S. cerevisiae deletion strains, locus YMR223W, strain ubp8, stronger effect = lower value): 1.03 (inactive)
normalized growth (S. cerevisiae deletion strains, locus YMR263W, strain SAP30, stronger effect = lower value): 0.997 (inactive) and 0.985 (inactive)
normalized growth (S. cerevisiae deletion strains, locus YMR307W, strain GAS1, stronger effect = lower value): 0.992 (inactive) and 1 (inactive)
normalized growth (S. cerevisiae deletion strains, locus YNL067W, strain RPL9B, stronger effect = lower value): 1 (inactive)
normalized growth (S. cerevisiae deletion strains, locus YNL128W, strain TEP1, stronger effect = lower value): 1.01 (inactive)
normalized growth (S. cerevisiae deletion strains, locus YNL153C, strain GIM3, stronger effect = lower value): 0.987 (inactive) and 1.27 [resistant] (active)
normalized growth (S. cerevisiae deletion strains, locus YNL175C, strain NOP13, stronger effect = lower value): 0.992 (inactive)
normalized growth (S. cerevisiae deletion strains, locus YNL197C, strain WHI3, stronger effect = lower value): 1.02 (inactive)
normalized growth (S. cerevisiae deletion strains, locus YNL224C, strain SQS1, stronger effect = lower value): 0.994 (inactive)
normalized growth (S. cerevisiae deletion strains, locus YNL233W, strain BNI4, stronger effect = lower value): 1.02 (inactive)
normalized growth (S. cerevisiae deletion strains, locus YNL250W, strain rad50, stronger effect = lower value): 1.05 (inactive)
normalized growth (S. cerevisiae deletion strains, locus YNL271C, strain bni1, stronger effect = lower value): 1.04 (inactive)
normalized growth (S. cerevisiae deletion strains, locus YNL298W, strain CLA4, stronger effect = lower value): 1.05 (inactive)
normalized growth (S. cerevisiae deletion strains, locus YNL307C, strain MCK1, stronger effect = lower value): 1.05 (inactive)
normalized growth (S. cerevisiae deletion strains, locus YNL322C, strain KRE1, stronger effect = lower value): 1.01 (inactive) and 0.972 (inactive)
normalized growth (S. cerevisiae deletion strains, locus YNR052C, strain pop2, stronger effect = lower value): 1.03 (inactive)
normalized growth (S. cerevisiae deletion strains, locus YOL006C, strain TOP1, stronger effect = lower value): 0.997 (inactive)
normalized growth (S. cerevisiae deletion strains, locus YOL012C, strain htz1): 0.807 (inactive)
normalized growth (S. cerevisiae deletion strains, locus YOL147C, strain pex11, stronger effect = lower value): 1.02 (inactive)
normalized growth (S. cerevisiae deletion strains, locus YOR061W, strain CKA2, stronger effect = lower value): 1.01 (inactive)
normalized growth (S. cerevisiae deletion strains, locus YOR069W, strain VPS5, stronger effect = lower value): 0.997 (inactive)
normalized growth (S. cerevisiae deletion strains, locus YOR083W, strain WHI5 (second series), stronger effect = lower value): 1 (inactive)
normalized growth (S. cerevisiae deletion strains, locus YOR136W, strain idh2, stronger effect = lower value): 1.03 (inactive)
normalized growth (S. cerevisiae deletion strains, locus YOR144C, strain elg1, stronger effect = lower value): 1.03 (inactive)
normalized growth (S. cerevisiae deletion strains, locus YOR184W, strain ser1, stronger effect = lower value): 1.05 (inactive)
normalized growth (S. cerevisiae deletion strains, locus YOR316C, strain cot1, stronger effect = lower value): 1.03 (inactive)
normalized growth (S. cerevisiae deletion strains, locus YPL055C, strain LGE1, stronger effect = lower value): 1.03 (inactive) and 0.983 (inactive)
normalized growth (S. cerevisiae deletion strains, locus YPL241C, strain CIN2, stronger effect = lower value): 1.01 (inactive)
normalized growth (S. cerevisiae deletion strains, locus YPR119W, strain clb2, stronger effect = lower value): 1.02 (inactive)
normalized growth (S. cerevisiae deletion strains, locus YPR141C, strain kar3, stronger effect = lower value): 1.03 (inactive)
normalized growth (S. cerevisiae deletion strains, locus YPR163C, strain tif3, stronger effect = lower value): 1.03 (inactive)
normalized growth (S. cerevisiae deletion strains, locus YPR167C, strain met16, stronger effect = lower value): 1.03 (inactive)
normalized growth (S. cerevisiae deletion strains, strain wtn01, stronger effect = lower value): 1.01 (inactive)
normalized growth (S. cerevisiae strains, strain wild type, stronger effect = lower value): 1.01 (inactive)
